Experimental data from PubChem BioAssay AID1159580 (chemical genetic matrix, 2015).
Among all 5,500 compounds or so, about 2,000 (36%) were called active. Inconclusive results (about 18%) are left out. Some of the results follow. Unmarked numbers belong to inactive results. Rule as the data show it: active = normalized growth mostly below about 0.91 (no sharp cut-off); inconclusive = no clear call, values can overlap the other calls; inactive = mostly above about 0.92.

Experiment: chemical genetic growth profiling, strain panel (AID 1159580);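 also: tested at 20 µM; growth read once vehicle control cultures reached saturation at 30 °C; 1 = growth at the plate median or of vehicle wells; lower values mean less growth of the strain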
Conditions: growth OD

With `C/C=C(/C(=C/C)c1ccc(O)cc1)c1ccc(O)cc1` as the compound, how does the normalized growth (S. cerevisiae deletion strains, locus YKL009W, strain mrt4, hits give low values) read?
Its normalized growth is 0.81 (active).

And the normalized growth (S. cerevisiae deletion strains, locus YKL068W, hits give low values)?
The normalized growth was 0.961.

What about the normalized growth (S. cerevisiae deletion strains, locus YKL085W, strain MDH1 (second series), hits give low values) of the same compound?
Its normalized growth is 0.764 (active).

What about the normalized growth (S. cerevisiae deletion strains, locus YKL085W, strain MDH1, hits give low values) of the same compound?
The normalized growth was 0.764 (active).

What about the normalized growth (S. cerevisiae deletion strains, locus YKL160W, strain elf1, hits give low values) of the same compound?
Its normalized growth is 0.947.

What about the normalized growth (S. cerevisiae deletion strains, locus YKL190W, strain CNB1, hits give low values) of the same compound?
Its normalized growth is 0.976.

And the normalized growth (S. cerevisiae deletion strains, locus YKR001C, strain vps1, hits give low values)?
The normalized growth was 0.531 (active).

And the normalized growth (S. cerevisiae deletion strains, locus YKR026C, strain gcn3, hits give low values)?
Its normalized growth is 0.986.

And the normalized growth (S. cerevisiae deletion strains, locus YKR091W, strain srl3, hits give low values)?
Its normalized growth is 0.995.

And the normalized growth (S. cerevisiae deletion strains, locus YLL001W, strain dnm1, hits give low values)?
The normalized growth was 0.948.

What about the normalized growth (S. cerevisiae deletion strains, locus YLL026W, hits give low values) of the same compound?
Its normalized growth is 0.969.

What about the normalized growth (S. cerevisiae deletion strains, locus YLL041C, strain sdh2, hits give low values) of the same compound?
The normalized growth was 0.965.

And the normalized growth (S. cerevisiae deletion strains, locus YLR027C, strain aat2, hits give low values)?
Its normalized growth is 0.959.

What about the normalized growth (S. cerevisiae deletion strains, locus YLR039C, strain RIC1, hits give low values) of the same compound?
Its normalized growth is 0.368 (active).

What about the normalized growth (S. cerevisiae deletion strains, locus YLR058C, strain SHM2, hits give low values) of the same compound?
The normalized growth was 0.759 (active).

And the normalized growth (S. cerevisiae deletion strains, locus YLR102C, strain apc9, hits give low values)?
The normalized growth was 0.991.

What about the normalized growth (S. cerevisiae deletion strains, locus YLR113W, strain HOG1, hits give low values) of the same compound?
Its normalized growth is 0.985.

And the normalized growth (S. cerevisiae deletion strains, locus YLR221C, strain rsa3, hits give low values)?
Its normalized growth is 0.982.

And the normalized growth (S. cerevisiae deletion strains, locus YLR258W, strain gsy2, hits give low values)?
The normalized growth was 0.996.

And the normalized growth (S. cerevisiae deletion strains, locus YLR262C, strain YPT6 (second series), hits give low values)?
The normalized growth was 0.659 (active).

And the normalized growth (S. cerevisiae deletion strains, locus YLR262C, strain YPT6, hits give low values)?
The normalized growth was 0.292 (active).

And the normalized growth (S. cerevisiae deletion strains, locus YLR268W, strain sec22, hits give low values)?
Its normalized growth is 0.866 (active).

What about the normalized growth (S. cerevisiae deletion strains, locus YLR320W, strain mms22, hits give low values) of the same compound?
Its normalized growth is 0.978.

What about the normalized growth (S. cerevisiae deletion strains, locus YLR330W, strain CHS5, hits give low values) of the same compound?
The normalized growth was 0.724 (active).

What about the normalized growth (S. cerevisiae deletion strains, locus YLR342W, strain FKS1 (second series), hits give low values) of the same compound?
Its normalized growth is 0.683 (active).

And the normalized growth (S. cerevisiae deletion strains, locus YLR342W, strain FKS1, hits give low values)?
Its normalized growth is 0.943.

And the normalized growth (S. cerevisiae deletion strains, locus YLR357W, strain rsc2, hits give low values)?
The normalized growth was 0.989.

What about the normalized growth (S. cerevisiae deletion strains, locus YLR370C, strain arc18, hits give low values) of the same compound?
Its normalized growth is 1.

What about the normalized growth (S. cerevisiae deletion strains, locus YLR371W, strain rom2, hits give low values) of the same compound?
Its normalized growth is 0.453 (active).

What about the normalized growth (S. cerevisiae deletion strains, locus YLR384C, strain iki3, hits give low values) of the same compound?
Its normalized growth is 0.983.

And the normalized growth (S. cerevisiae deletion strains, locus YLR418C, strain cdc73, hits give low values)?
The normalized growth was 0.542 (active).

What about the normalized growth (S. cerevisiae deletion strains, locus YML016C, strain PPZ1, hits give low values) of the same compound?
The normalized growth was 0.914 (active).

And the normalized growth (S. cerevisiae deletion strains, locus YML032C, strain rad52, hits give low values)?
The normalized growth was 0.691 (active).

What about the normalized growth (S. cerevisiae deletion strains, locus YML120C, strain ndi1, hits give low values) of the same compound?
The normalized growth was 0.909 (active).

And the normalized growth (S. cerevisiae deletion strains, locus YML124C, strain tub3, hits give low values)?
Its normalized growth is 0.971.

And the normalized growth (S. cerevisiae deletion strains, locus YMR058W, strain fet3, hits give low values)?
The normalized growth was 0.932.

And the normalized growth (S. cerevisiae deletion strains, locus YMR078C, strain ctf18, hits give low values)?
Its normalized growth is 0.979.

And the normalized growth (S. cerevisiae deletion strains, locus YMR125W, strain sto1, hits give low values)?
Its normalized growth is 0.924.

What about the normalized growth (S. cerevisiae deletion strains, locus YMR129W, hits give low values) of the same compound?
The normalized growth was 0.986.

What about the normalized growth (S. cerevisiae deletion strains, locus YMR205C, strain PFK2, hits give low values) of the same compound?
The normalized growth was 0.958.

And the normalized growth (S. cerevisiae deletion strains, locus YMR223W, strain ubp8, hits give low values)?
The normalized growth was 0.745 (active).

And the normalized growth (S. cerevisiae deletion strains, locus YMR231W, strain pep5, hits give low values)?
The normalized growth was 0.975.

And the normalized growth (S. cerevisiae deletion strains, locus YMR263W, strain SAP30, hits give low values)?
Its normalized growth is 0.851 (active).

What about the normalized growth (S. cerevisiae deletion strains, locus YMR307W, strain GAS1, hits give low values) of the same compound?
The normalized growth was 0.336 (active).

What about the normalized growth (S. cerevisiae deletion strains, locus YNL067W, strain RPL9B, hits give low values) of the same compound?
Its normalized growth is 0.863 (active).

What about the normalized growth (S. cerevisiae deletion strains, locus YNL071W, strain lat1, hits give low values) of the same compound?
Its normalized growth is 0.906 (active).

And the normalized growth (S. cerevisiae deletion strains, locus YNL183C, strain NPR1, hits give low values)?
The normalized growth was 0.971.

What about the normalized growth (S. cerevisiae deletion strains, locus YNL209W, strain ssb2, hits give low values) of the same compound?
Its normalized growth is 1.

What about the normalized growth (S. cerevisiae deletion strains, locus YNL233W, strain BNI4, hits give low values) of the same compound?
The normalized growth was 0.76 (active).

And the normalized growth (S. cerevisiae deletion strains, locus YNL248C, strain rpa49, hits give low values)?
The normalized growth was 0.951.

And the normalized growth (S. cerevisiae deletion strains, locus YNL250W, strain rad50, hits give low values)?
The normalized growth was 0.871 (active).

What about the normalized growth (S. cerevisiae deletion strains, locus YNL271C, strain bni1, hits give low values) of the same compound?
The normalized growth was 0.899 (active).

What about the normalized growth (S. cerevisiae deletion strains, locus YNL298W, strain CLA4, hits give low values) of the same compound?
Its normalized growth is 0.629 (active).

What about the normalized growth (S. cerevisiae deletion strains, locus YNL307C, strain MCK1, hits give low values) of the same compound?
Its normalized growth is 0.707 (active).

What about the normalized growth (S. cerevisiae deletion strains, locus YNL322C, strain KRE1 (second series), hits give low values) of the same compound?
The normalized growth was 0.985.

And the normalized growth (S. cerevisiae deletion strains, locus YNR049C, strain mso1, hits give low values)?
The normalized growth was 0.99.

What about the normalized growth (S. cerevisiae deletion strains, locus YNR052C, strain pop2, hits give low values) of the same compound?
Its normalized growth is 0.383 (active).

What about the normalized growth (S. cerevisiae deletion strains, locus YOL006C, strain TOP1, hits give low values) of the same compound?
The normalized growth was 0.456 (active).

What about the normalized growth (S. cerevisiae deletion strains, locus YOL012C, strain htz1) of the same compound?
Its normalized growth is 1.01.

And the normalized growth (S. cerevisiae deletion strains, locus YOL147C, strain pex11, hits give low values)?
The normalized growth was 0.839 (active).

And the normalized growth (S. cerevisiae deletion strains, locus YOR001W, strain rrp6, hits give low values)?
The normalized growth was 0.967.

And the normalized growth (S. cerevisiae deletion strains, locus YOR061W, strain CKA2, hits give low values)?
Its normalized growth is 0.879 (active).

And the normalized growth (S. cerevisiae deletion strains, locus YOR069W, strain VPS5, hits give low values)?
The normalized growth was 0.896 (active).

What about the normalized growth (S. cerevisiae deletion strains, locus YOR070C, strain gyp1, hits give low values) of the same compound?
The normalized growth was 0.989.

And the normalized growth (S. cerevisiae deletion strains, locus YOR080W, strain dia2, hits give low values)?
Its normalized growth is 0.97.

What about the normalized growth (S. cerevisiae deletion strains, locus YOR083W, strain WHI5, hits give low values) of the same compound?
Its normalized growth is 0.929.

And the normalized growth (S. cerevisiae deletion strains, locus YOR106W, strain vam3, hits give low values)?
The normalized growth was 0.914.

And the normalized growth (S. cerevisiae deletion strains, locus YOR136W, strain idh2, hits give low values)?
Its normalized growth is 0.938.

And the normalized growth (S. cerevisiae deletion strains, locus YOR144C, strain elg1, hits give low values)?
Its normalized growth is 0.86 (active).

What about the normalized growth (S. cerevisiae deletion strains, locus YOR184W, strain ser1, hits give low values) of the same compound?
The normalized growth was 0.609 (active).

What about the normalized growth (S. cerevisiae deletion strains, locus YOR231W, strain MKK1, hits give low values) of the same compound?
The normalized growth was 0.964.

And the normalized growth (S. cerevisiae deletion strains, locus YOR265W, strain rbl2, hits give low values)?
Its normalized growth is 0.976.

What about the normalized growth (S. cerevisiae deletion strains, locus YOR270C, strain vph1, hits give low values) of the same compound?
The normalized growth was 0.911.

What about the normalized growth (S. cerevisiae deletion strains, locus YOR290C, strain snf2, hits give low values) of the same compound?
The normalized growth was 0.971.

And the normalized growth (S. cerevisiae deletion strains, locus YOR316C, strain cot1, hits give low values)?
The normalized growth was 0.993.

What about the normalized growth (S. cerevisiae deletion strains, locus YPL051W, strain arl3, hits give low values) of the same compound?
The normalized growth was 0.956.

What about the normalized growth (S. cerevisiae deletion strains, locus YPL078C, strain atp4, hits give low values) of the same compound?
The normalized growth was 0.901.

And the normalized growth (S. cerevisiae deletion strains, locus YPL106C, strain sse1, hits give low values)?
The normalized growth was 0.975.

What about the normalized growth (S. cerevisiae deletion strains, locus YPL240C, strain hsp82, hits give low values) of the same compound?
The normalized growth was 0.981.

And the normalized growth (S. cerevisiae deletion strains, locus YPL241C, strain CIN2, hits give low values)?
Its normalized growth is 0.988.

What about the normalized growth (S. cerevisiae deletion strains, locus YPL256C, strain CLN2, hits give low values) of the same compound?
Its normalized growth is 0.992.

And the normalized growth (S. cerevisiae deletion strains, locus YPR119W, strain clb2, hits give low values)?
The normalized growth was 0.981.

And the normalized growth (S. cerevisiae deletion strains, locus YPR141C, strain kar3, hits give low values)?
The normalized growth was 0.978.

What about the normalized growth (S. cerevisiae deletion strains, locus YPR163C, strain tif3, hits give low values) of the same compound?
Its normalized growth is 0.91 (active).

What about the normalized growth (S. cerevisiae deletion strains, locus YPR167C, strain met16, hits give low values) of the same compound?
The normalized growth was 0.854 (active).

And the normalized growth (S. cerevisiae deletion strains, strain wtn01, hits give low values)?
The normalized growth was 0.837 (active).

What about the normalized growth (S. cerevisiae strains, strain wild type, hits give low values) of the same compound?
The normalized growth was 0.877 (active).
